One may read the inhibition as the drop in the measured response relative to a control, in per cent.

The structures appear in SMILES notation. Several values for one entry are separate records, joined by “and”; a condition that tells them apart may be missing. Equal values may be shown once. Among all 350,000 compounds or so, about 1,900 (0.54%) were called active. The sample holds actives, similar compounds and a random draw of the others, so the mix is not that of the screen.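 Rule for the calls: active = mean inhibition across replicates at least about 35%, with every replicate also reaching that limit (limit read from the data); inconclusive = only one of the two criteria met; inactive = neither criterion met.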 Some structures have more than one record in an assay (separate samples or runs), and their calls can disagree.

Sequence of Caspase-6 (Homo sapiens) (P55212 24-179 limits assumed): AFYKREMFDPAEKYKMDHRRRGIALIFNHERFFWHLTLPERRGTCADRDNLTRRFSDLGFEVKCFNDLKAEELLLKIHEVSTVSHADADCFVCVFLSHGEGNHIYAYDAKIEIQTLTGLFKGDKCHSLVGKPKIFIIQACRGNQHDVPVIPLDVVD
Sequence of Caspase-6 (Homo sapiens) (P55212 194-293 limits assumed): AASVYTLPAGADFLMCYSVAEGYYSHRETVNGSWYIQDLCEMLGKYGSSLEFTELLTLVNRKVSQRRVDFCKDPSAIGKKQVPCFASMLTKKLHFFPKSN

This assay addresses Caspase-6 (Homo sapiens) (UniProt P55212). Kind of assay: inhibition of CASP6 peptide cleavage – biochemical, VEID-R110 fluorescence, single point, set 2, primary screen (AID 686996).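 Note: 0% = median of neutral control wells and 100% = no fluorescence left.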 To be noted: purified caspase-6, Z-VEID-R110 cleavage fluorescence; at 12.5 µM; stronger effect = higher value.
With `O=C(C[C@@H]1CC[C@H]2[C@@H](COC[C@H](O)CN2C(=O)Nc2ccccc2)O1)NCc1ccccc1F`, the inhibition was -1.64% (inactive).
In the case of `Cc1nc2ccccc2c(=O)n1-c1ccc(F)c(NC(=O)c2cccs2)c1`, the inhibition was -0.817% (inactive).
For `C[C@H]1CN([C@@H](C)CO)S(=O)(=O)c2ccc(-c3cccc(C#N)c3)cc2O[C@H]1CN(C)C(=O)c1ccccc1`, the inhibition was 5.87% (inactive).
Then `COc1ccc(Br)cc1/C=N/Nc1ccc(S(=O)(=O)Nc2ccccc2C(=O)O)cc1[N+](=O)[O-]`, with 49.3% (active).
For `O=C(CCS(=O)(=O)c1ccc(Br)cc1)NCCc1ccc(Cl)cc1`, the inhibition is 49% (active).
Then `O=C(COC(=O)c1cnc(Cl)c(Cl)c1)NCc1ccco1`, with 10.4% (inactive); and `Cc1cc(C)cc(C(=O)NC2C(=O)N3C(C(=O)O)=C(CSc4nnc(C)s4)CSC23)c1` (configuration not stated), with 9.95% (inactive).
Regarding `COc1ccc(NS(=O)(=O)c2ccc(Oc3c(C#N)cccc3C#N)cc2)cc1`, the inhibition is -1.42% (inactive).
For the compound `COc1ccccc1-c1cccc(-c2nc(C(=O)N3CCN(C)CC3)cc3c2[C@H](CCO)N([S@@](=O)C(C)(C)C)C3)c1`, the inhibition was -1.46% (inactive).
On to `Cc1cc(C)c(S(=O)(=O)NN=C2c3ccccc3[C@H]3Cc4csc[n+]4[C@@H]23)c(C)c1`, for which the inhibition was 85.1% (active).
Then `O=C(C[C@@H]1CC[C@@H]2[C@H](COC[C@H](O)CN2S(=O)(=O)c2ccccc2F)O1)NCc1ccccc1F`, with 4.05% (inactive); and `COCC(=O)N1CC(=O)N2[C@H](CO)[C@@H](c3ccc(C#CC4CCCC4)cc3)[C@H]2C1`, with -0.852% (inactive); and `O=C(c1cccc(F)c1)N1CC(=O)N2[C@H](C1)[C@@H](c1ccc(C#Cc3ccc(F)cc3)cc1)[C@@H]2CO`, with 1.71% (inactive).
On to `Cc1cc(/C=C2/SC(=O)N(CC(=O)N3CCCC3)C2=O)c(C)n1C`, for which the inhibition was 1.51% (inactive).
The same measure for `COc1ccc(Cl)cc1NC(=O)CCS(=O)(=O)c1ccc(Br)cc1`: 87.9% (active).
For the compound `Cc1ccc(-c2nn(-c3ccccc3)cc2/C=C2\SC(=S)N(CCCCCC(=O)O)C2=O)o1`, the inhibition was 49.9% (active).
On to `O=C(O)c1ccc(NS(=O)(=O)c2cccc3nsnc23)cc1`, for which the inhibition is 4.06% (inactive).
On to `O=C(Nc1ccccc1C(=O)Nc1ccncc1)c1ccc([N+](=O)[O-])cc1`, for which the inhibition was -0.84% (inactive).
The same measure for `COc1cc(/C=C/C(=O)OCC(=O)NC(=O)NCc2ccccc2)ccc1OCC#N`: 0.201% (inactive); for `Cc1ccc(S(=O)(=O)N[C@@H]2CC[C@H](CCn3cc(C4(O)CCCC4)nn3)O[C@H]2CO)cc1`: -2.61% (inactive).
For `Cc1cccc(S(=O)(=O)N2CC[C@@H]3[C@H]2c2cc(C#Cc4ccccc4F)ccc2N[C@@H]3CO)c1`, the inhibition was 4.39% (inactive).
Regarding `O=C(C[C@@H]1CC[C@@H](NS(=O)(=O)c2ccc(F)cc2)[C@@H](CO)O1)NCCc1ccncc1`, the inhibition was 3.03% (inactive).
The same measure for `CNC(=O)c1ccc(CN(C)C(=O)c2cc(C3CC3)nc3c2cnn3C(C)C)cc1`: 50.4% (active).
The same measure for `CNC(=O)COc1ccc(S(=O)(=O)Nc2ccccc2)cc1`: 0.091% (inactive).
As to `CC(C)NC(=O)N(C)C[C@H]1Oc2ccc(NS(C)(=O)=O)cc2CC(=O)N([C@@H](C)CO)C[C@H]1C`, the inhibition is -2.92% (inactive).
In the case of `COc1ccc(NC(=O)Nc2ccc3c(c2)C(=O)N([C@@H](C)CO)C[C@@H](C)[C@@H](CN(C)S(=O)(=O)c2ccc(C)cc2)OCCCC[C@H](C)O3)cc1`, the inhibition was -2.65% (inactive).
Turning to `O=C(Cn1cnc2ccccc21)N/N=C/c1ccco1`, the inhibition is 1.45% (inactive).
In the case of `CC(=O)N1c2ccc(S(=O)(=O)N3CCC(C(=O)NCc4ccc(F)cc4)CC3)cc2CC1C` (configuration not stated), the inhibition is 22.3% (inactive).
Then `COc1ccc(-c2cc(=O)oc3cc(OCC(=O)N[C@@H](Cc4c[nH]c5ccccc45)C(=O)O)ccc23)cc1`, with 5.8% (inactive).
With `CC(C)NC(=O)N(C)C[C@H]1Oc2ncc(C#CC3CC3)cc2C(=O)N([C@H](C)CO)C[C@@H]1C`, the inhibition was -0.116% (inactive).
Regarding `O=C(Nc1ccc(F)cc1)N[C@@H]1CC[C@H](CC(=O)N2CCCCC2)O[C@H]1CO`, the inhibition was 1.55% (inactive).
Consider `O=C1OC(/C=C/c2ccccc2)=NC/1=C/c1ccco1`, for which the inhibition is 38.7% (active).
Then `Cc1n[nH]c(=O)nc1N/N=C/c1cccs1`, with 0.991% (inactive).
`CO[C@@H]1CN(C)C(=O)c2ccc(NS(=O)(=O)c3cccc(C)c3)cc2OC[C@@H](C)NC[C@H]1C`: the inhibition is -0.731% (inactive).
On to `Cc1cccc(-c2ccc(C3[C@@H]4CN(C(=O)Nc5ccc(C(F)(F)F)cc5)C[C@H]3N4)cc2)c1` (some centres not stated), for which the inhibition is 17.5% (inactive) and -2.54% (inactive).
Consider `COc1ccc(NS(=O)(=O)c2ccc(F)cc2F)cn1`, for which the inhibition was 1.04% (inactive).
On to `CO[C@H]1CN(C)C(=O)c2cc(NC(=O)Nc3c(C)noc3C)ccc2OC[C@@H](C)N(CCC(F)(F)F)C[C@H]1C`, for which the inhibition was -1.87% (inactive).
The same measure for `COc1ccc2c3c([nH]c2c1)[C@H](CO)N(Cc1ccc(F)cc1)CC31CCN(Cc2ccccn2)CC1`: -3.59% (inactive); for `C[C@H]1CN([C@@H](C)CO)C(=O)Cc2cc(NS(=O)(=O)c3ccccc3)ccc2O[C@H]1CN(C)Cc1ccc(C(=O)Nc2ccccc2N)cc1`: -0.988% (inactive); for `CCN1CCN(C(=O)C2CCN(S(=O)(=O)c3cc(Cl)ccc3Cl)CC2)CC1`: -3.59% (inactive).
Turning to `CCOC(=O)c1ccc(Nc2cc3ccccc3c(=O)[nH]2)cc1`, the inhibition was 87.8% (active).
On to `C[C@H]1CN([C@@H](C)CO)C(=O)c2cc(-c3ccncc3)cnc2O[C@@H]1CN(C)C(=O)c1cccc(F)c1`, for which the inhibition is 1.35% (inactive).
Turning to `O=C(NNC(=O)c1cc(S(=O)(=O)N2CCCCC2)ccc1Cl)c1ccccc1O`, the inhibition is 0.767% (inactive).
The same measure for `O=C(COC(=O)Cc1ccc(Cl)cc1Cl)NCc1ccco1`: 3.33% (inactive).
For the compound `O=C(C[C@@H]1C=C[C@H](NC(=O)C2CCOCC2)[C@H](CO)O1)NCc1ccncc1`, the inhibition was -0.812% (inactive).
For the compound `N#Cc1c(N2CCCCC2)nc(N)c2c(N)nc(SCC(=O)O)cc12`, the inhibition is 43.3% (active).
`Cc1ccc(S(=O)(=O)N[C@H]2CC[C@H](CC(=O)O)O[C@H]2CO)cc1`: the inhibition was 3% (inactive).
For `CC=Cc1ccc2n(c1=O)C[C@@H]1[C@@H](CO)[C@H](C(=O)N[C@H](C)c3ccccc3)N(C(=O)c3cnccn3)[C@H]21` (mixture of isomers), the inhibition was -3.98% (inactive).
Consider `O=S(=O)(c1ccccc1)N1CC[C@@H]2[C@@H](CO)Nc3ccc(-c4ccccc4F)cc3[C@@H]21`, for which the inhibition is -0.847% (inactive).
For `O=C(CCc1nc2sc3c(c2c(=O)[nH]1)CCCC3)NCC(=O)Nc1ccccc1Br`, the inhibition is 36.7% (active).
For the compound `CO[C@H]1CN(C)C(=O)c2ccc(NC(=O)C3CC3)cc2OC[C@@H](C)N(Cc2ccc(F)cc2)C[C@@H]1C`, the inhibition is 3.32% (inactive).
For the compound `O=C(C1=C[C@@H](c2ccccc2)C[C@@H](OCCCCO)O1)N1CCN(Cc2ccccc2)CC1`, the inhibition was -1.99% (inactive).
For the compound `C[C@@H]1CCCCO[C@H](CN(C)C)[C@H](C)CN([C@@H](C)CO)C(=O)c2cc(NC(=O)Cc3ccccc3)ccc2O1`, the inhibition is -0.443% (inactive).
In the case of `Cc1nnc(SC(C)C(=O)Nc2ccc(S(=O)(=O)NC3CCCCC3)cc2)s1` (configuration not stated), the inhibition is 3.47% (inactive).
Then `C[C@H](CO)N1C[C@H](C)[C@H](CN(C)Cc2ccncc2)Oc2ccc(N(C)C)cc2C1=O`, with 2.63% (inactive).
`O=C(N[C@H]1CC[C@H](CCNS(=O)(=O)c2ccc(F)cc2)O[C@H]1CO)C1CCCC1`: the inhibition is 2.12% (inactive).
Regarding `CCO[C@H]1OC(C(=O)N2CCCCCCC2)=C[C@@H](c2ccc(C(F)(F)F)cc2)[C@@H]1CCCO`, the inhibition is -1.98% (inactive) and 3.38% (inactive).
The same measure for `O=C(C[C@H]1CC[C@H]2NC[C@@H](O)COC[C@@H]2O1)NCCN1CCCC1`: -1.22% (inactive); for `CCO[C@H]1OC(C(=O)N2CCOCC2)=C[C@@H](c2ccc3c(c2)OCO3)[C@@H]1CCCO`: 38.4% (active) and 1.81% (inactive); for `COC(=O)c1cccc(N2C(=O)C3C4C=CC(CC4)C3C2=O)c1` (configuration not stated): 3.07% (inactive).
The same measure for `O=C(O)CSc1ccc(S(=O)(=O)N2CCCC2)cn1`: -0.751% (inactive); for `Cc1ccc(-c2cnc3c(c2)C(=O)N([C@H](C)CO)C[C@@H](C)[C@@H](CN(C)C(=O)CN(C)C)O3)cc1`: -0.686% (inactive).
On to `CC(C)NC(=O)N(C)C[C@@H]1Oc2ccc(NS(=O)(=O)c3cn(C)cn3)cc2C(=O)N([C@@H](C)CO)C[C@@H]1C`, for which the inhibition was 0.64% (inactive).
With `Cc1ccc(CNC(=O)C2CCN(S(=O)(=O)c3ccc4nc5c(c(C(=O)O)c4c3)CC(C)CC5)CC2)cc1` (configuration not stated), the inhibition is 62.6% (active).
With `O=C1C[C@@](C(=O)NCC(F)(F)F)(c2ccc([N+](=O)[O-])cc2)[C@@H](c2ccc(CO)cc2I)N1C1CCCCC1`, the inhibition was 2.45% (inactive).
The same measure for `O=C(C1CCCC1)N1CC(=O)N2[C@H](C1)[C@@H](c1ccc(-c3cccnc3)cc1)[C@@H]2CO`: -0.455% (inactive).
The same measure for `CC(C)n1ncc2c(C(=O)Nc3ccc(CC#N)cc3)cc(C3CC3)nc21`: -2.38% (inactive).

Values taken from PubChem BioAssay AID686996 (Broad Institute, 2013).
